Experimental data from PubChem BioAssay AID1649 (The Scripps Research Institute Molecular Screening Center, 2009).
The other results are listed elsewhere or left out. Unmarked numbers belong to inactive results. Cut-off read from the data, not from the text of the source: active = activation above about 33%; inactive = the rest.

Test: NPY-Y2 potentiators or agonists, counter-screen for NPY-Y1 potentiator project, cell-based, fluorescence (AID 1649)
Conditions: HEK293-CNG cells, membrane-potential fluorescence (FLIPR), 1536-well; at 3.6 µM; active compounds read high

Compound | activation
CSC1=NP(=S)(SC)N(C)c2nc3n(c21)CCC3 (configuration not stated) | 3.63%
Cc1nn(Cc2ccccc2Cl)c(Cl)c1C(=O)OC(C(=O)NC(N)=O)C(C)C (configuration not stated) | 23.6%
